Targets with a hit are over-represented here; the source holds about 7,900 in all. About 0.6% of all pairs of compound and target were hits. A number with no mark means an inactive call.
Compound: CC1=CC=C(C=C1)SC2=C3C=C(SC3=CN=C2)C(=O)N
Experiment: log2 fold change, soluble protein after heating vs DMSO (PISA); higher = thermal stabilisation; K562 cells, 10 uM, 30 min; active = over 0.2 and 3.5 SD of the protein, either way, in both replicates (recomputed)
Summary of the method: (§1)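 K562 cells at 2×10^6 cells/mL were exposed to 10 μM compound for 30 min, then aliquots were heated for 3 min across 48°C-58°C, pooled, and extracted in PBS containing 0.5% NP-40 at 4°C. The supernatant after 21,000xg for 90 min was taken as soluble protein and measured by TMTpro 16plex LC-MS/MS with channel sums equalised. Thermal stability is reported relative to control samples, with values from duplicates. Fold changes are given on a log2 scale.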

Sequence of UniProt Q8IUI8 (Q8IUI8 whole entry, looked up): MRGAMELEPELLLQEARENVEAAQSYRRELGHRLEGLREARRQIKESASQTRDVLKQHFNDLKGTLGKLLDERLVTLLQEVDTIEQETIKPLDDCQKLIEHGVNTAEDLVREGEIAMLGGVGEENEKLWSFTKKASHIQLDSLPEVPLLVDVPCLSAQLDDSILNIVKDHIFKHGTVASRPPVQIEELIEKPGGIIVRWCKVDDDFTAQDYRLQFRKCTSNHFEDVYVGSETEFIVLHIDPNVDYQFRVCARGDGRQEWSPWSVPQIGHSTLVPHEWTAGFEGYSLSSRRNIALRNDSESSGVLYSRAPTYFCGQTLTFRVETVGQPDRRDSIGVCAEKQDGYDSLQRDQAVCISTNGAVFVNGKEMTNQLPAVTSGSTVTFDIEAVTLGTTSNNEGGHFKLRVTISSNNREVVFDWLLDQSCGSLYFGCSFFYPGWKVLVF
Sequence of UniProt P46109 (P46109 whole entry, looked up): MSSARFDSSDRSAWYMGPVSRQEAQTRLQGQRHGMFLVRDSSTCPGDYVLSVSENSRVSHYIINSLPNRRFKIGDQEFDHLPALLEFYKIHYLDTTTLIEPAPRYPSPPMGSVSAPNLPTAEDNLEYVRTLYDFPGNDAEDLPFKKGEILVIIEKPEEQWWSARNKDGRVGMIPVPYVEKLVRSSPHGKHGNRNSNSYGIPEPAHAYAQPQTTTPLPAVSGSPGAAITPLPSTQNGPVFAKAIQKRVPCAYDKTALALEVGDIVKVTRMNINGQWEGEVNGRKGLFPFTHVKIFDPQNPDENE
Sequence of UniProt O15182 (O15182 whole entry, looked up): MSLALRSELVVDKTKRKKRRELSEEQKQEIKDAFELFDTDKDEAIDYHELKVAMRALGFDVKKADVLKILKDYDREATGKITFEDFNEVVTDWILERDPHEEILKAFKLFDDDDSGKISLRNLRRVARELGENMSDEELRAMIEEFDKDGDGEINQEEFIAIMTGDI
Sequence of UniProt O75153 (O75153 whole entry, looked up): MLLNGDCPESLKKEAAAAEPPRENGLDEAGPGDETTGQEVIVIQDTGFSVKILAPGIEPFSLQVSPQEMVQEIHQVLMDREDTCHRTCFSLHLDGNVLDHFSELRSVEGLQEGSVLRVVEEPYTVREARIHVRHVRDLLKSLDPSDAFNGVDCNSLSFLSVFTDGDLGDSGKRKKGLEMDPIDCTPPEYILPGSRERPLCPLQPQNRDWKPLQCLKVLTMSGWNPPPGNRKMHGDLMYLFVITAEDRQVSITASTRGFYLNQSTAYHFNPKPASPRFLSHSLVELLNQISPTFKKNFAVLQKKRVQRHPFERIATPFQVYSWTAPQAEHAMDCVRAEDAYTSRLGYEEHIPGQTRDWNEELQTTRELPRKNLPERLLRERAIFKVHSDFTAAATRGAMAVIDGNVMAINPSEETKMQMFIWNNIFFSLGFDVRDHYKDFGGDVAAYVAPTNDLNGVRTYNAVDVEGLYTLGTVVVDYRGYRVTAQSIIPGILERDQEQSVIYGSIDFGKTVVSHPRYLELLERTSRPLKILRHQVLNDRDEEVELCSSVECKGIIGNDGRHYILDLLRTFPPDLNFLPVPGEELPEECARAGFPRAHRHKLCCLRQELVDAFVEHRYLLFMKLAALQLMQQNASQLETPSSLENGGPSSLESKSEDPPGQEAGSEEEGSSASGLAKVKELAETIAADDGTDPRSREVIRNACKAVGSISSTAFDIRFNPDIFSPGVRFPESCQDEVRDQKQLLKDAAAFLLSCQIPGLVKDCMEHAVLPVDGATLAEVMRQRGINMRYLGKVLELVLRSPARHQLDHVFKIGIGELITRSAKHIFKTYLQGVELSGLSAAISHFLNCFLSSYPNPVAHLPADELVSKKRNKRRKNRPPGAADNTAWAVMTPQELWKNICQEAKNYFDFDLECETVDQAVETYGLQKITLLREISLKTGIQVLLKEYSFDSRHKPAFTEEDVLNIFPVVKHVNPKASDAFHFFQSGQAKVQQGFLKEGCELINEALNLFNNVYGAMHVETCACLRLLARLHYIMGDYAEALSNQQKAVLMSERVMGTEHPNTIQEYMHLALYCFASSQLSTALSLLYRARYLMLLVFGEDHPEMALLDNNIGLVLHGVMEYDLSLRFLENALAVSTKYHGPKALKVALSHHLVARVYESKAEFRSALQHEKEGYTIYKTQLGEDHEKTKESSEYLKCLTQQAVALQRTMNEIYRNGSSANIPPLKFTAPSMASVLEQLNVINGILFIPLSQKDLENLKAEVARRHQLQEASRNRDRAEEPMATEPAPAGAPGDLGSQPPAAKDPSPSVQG
Sequence of UniProt Q9P031 (Q9P031 whole entry, looked up): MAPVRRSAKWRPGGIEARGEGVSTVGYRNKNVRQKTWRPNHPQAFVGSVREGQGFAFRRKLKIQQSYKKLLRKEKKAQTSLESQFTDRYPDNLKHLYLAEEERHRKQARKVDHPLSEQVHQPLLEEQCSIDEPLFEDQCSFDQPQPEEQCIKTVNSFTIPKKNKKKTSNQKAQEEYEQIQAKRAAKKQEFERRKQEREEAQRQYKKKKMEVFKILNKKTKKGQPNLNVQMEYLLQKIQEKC
Sequence of UniProt Q14677 (Q14677 whole entry, looked up): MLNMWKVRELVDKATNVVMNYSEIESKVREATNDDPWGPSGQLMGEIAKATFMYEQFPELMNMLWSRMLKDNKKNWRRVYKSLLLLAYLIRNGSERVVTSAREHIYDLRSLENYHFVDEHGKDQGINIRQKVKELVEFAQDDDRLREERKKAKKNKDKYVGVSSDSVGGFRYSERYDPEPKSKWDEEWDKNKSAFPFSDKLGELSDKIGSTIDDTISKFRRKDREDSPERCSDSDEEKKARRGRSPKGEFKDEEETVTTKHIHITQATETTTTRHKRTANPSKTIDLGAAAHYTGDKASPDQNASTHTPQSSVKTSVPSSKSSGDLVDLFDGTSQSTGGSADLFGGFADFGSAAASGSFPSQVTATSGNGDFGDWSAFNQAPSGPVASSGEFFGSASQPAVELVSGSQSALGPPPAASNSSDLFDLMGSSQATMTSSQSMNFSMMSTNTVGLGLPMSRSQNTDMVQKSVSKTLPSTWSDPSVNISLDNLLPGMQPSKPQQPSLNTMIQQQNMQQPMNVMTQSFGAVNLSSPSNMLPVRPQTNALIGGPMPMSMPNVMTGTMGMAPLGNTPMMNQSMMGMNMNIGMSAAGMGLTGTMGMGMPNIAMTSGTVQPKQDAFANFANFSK
Sequence of UniProt Q8N1A6 (Q8N1A6 whole entry, looked up): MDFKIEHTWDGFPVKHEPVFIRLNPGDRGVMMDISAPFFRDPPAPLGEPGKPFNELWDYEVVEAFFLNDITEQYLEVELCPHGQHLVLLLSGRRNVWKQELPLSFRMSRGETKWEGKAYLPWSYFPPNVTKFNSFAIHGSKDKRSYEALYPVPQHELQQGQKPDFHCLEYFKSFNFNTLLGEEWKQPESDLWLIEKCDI
Sequence of UniProt Q2TAC2 (Q2TAC2 whole entry, looked up): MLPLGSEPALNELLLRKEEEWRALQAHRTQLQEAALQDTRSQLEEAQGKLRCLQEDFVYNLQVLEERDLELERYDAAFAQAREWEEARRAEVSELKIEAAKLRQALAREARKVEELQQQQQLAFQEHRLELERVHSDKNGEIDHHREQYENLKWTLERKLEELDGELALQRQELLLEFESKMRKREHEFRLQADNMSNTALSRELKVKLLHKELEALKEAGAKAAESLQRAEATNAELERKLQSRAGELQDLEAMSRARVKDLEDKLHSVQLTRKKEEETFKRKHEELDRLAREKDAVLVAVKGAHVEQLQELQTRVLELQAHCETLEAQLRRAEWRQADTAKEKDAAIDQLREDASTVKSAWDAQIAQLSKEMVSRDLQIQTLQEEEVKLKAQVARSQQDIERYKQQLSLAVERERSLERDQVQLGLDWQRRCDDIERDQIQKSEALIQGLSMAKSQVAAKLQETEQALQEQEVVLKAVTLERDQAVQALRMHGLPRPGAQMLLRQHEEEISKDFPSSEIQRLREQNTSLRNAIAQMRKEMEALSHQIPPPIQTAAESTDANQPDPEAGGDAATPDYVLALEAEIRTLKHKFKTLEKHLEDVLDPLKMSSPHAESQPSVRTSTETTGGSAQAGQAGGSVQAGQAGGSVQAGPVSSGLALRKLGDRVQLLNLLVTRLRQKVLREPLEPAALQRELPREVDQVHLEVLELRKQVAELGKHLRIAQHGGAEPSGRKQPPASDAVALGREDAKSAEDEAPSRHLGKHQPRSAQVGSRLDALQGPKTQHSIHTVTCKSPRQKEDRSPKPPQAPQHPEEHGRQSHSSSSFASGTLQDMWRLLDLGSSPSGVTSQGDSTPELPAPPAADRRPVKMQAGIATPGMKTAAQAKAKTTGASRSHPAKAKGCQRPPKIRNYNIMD
Sequence of UniProt Q96G23 (Q96G23 whole entry, looked up): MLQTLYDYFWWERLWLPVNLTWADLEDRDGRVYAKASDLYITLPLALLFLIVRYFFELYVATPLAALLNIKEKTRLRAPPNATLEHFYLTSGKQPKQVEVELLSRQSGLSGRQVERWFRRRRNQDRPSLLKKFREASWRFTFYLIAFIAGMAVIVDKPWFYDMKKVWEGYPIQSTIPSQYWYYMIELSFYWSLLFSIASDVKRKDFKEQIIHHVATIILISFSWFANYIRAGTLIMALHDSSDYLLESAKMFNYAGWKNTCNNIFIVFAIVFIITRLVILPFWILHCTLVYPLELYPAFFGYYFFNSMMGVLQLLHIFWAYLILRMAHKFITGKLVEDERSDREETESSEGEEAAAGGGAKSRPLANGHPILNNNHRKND
Sequence of UniProt P67870 (P67870 whole entry, looked up): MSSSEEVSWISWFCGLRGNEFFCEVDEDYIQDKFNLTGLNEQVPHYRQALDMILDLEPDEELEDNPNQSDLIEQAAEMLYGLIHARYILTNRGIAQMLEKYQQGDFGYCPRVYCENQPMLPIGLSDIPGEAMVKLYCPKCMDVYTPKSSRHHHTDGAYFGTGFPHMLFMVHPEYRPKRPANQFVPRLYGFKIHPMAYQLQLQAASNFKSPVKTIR
Sequence of UniProt Q9NRR8 (Q9NRR8 whole entry, looked up): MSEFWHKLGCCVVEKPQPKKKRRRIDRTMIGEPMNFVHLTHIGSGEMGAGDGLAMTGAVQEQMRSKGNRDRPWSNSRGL

Target	log2 fold change
CERT isoform 3 (UniProt Q9Y5P4)	-0.039
CCDC57 (UniProt Q2TAC2)	0.032
CRKL (UniProt P46109)	0.014
CBX1 (UniProt P83916)	0.04
CBX5 (UniProt P45973)	0.073
CRLF3 (UniProt Q8IUI8)	0.03
CASC3 (UniProt O15234)	0.009
CD55 isoform 7 (UniProt P08174)	0.021
CALCOCO2 isoform 4 (UniProt Q13137)	0.006
CETN3 (UniProt O15182)	-0.099
CHAC2 (UniProt Q8WUX2)	0.037
CPSF7 isoform 3 (UniProt Q8N684)	0.014
CNTN4 (UniProt Q8IWV2)	0.035
CD63 (UniProt P08962)	0.004
CCDC59 (UniProt Q9P031)	-0.144
CBR1 (UniProt P16152)	0.005
CHP1 (UniProt Q99653)	-0.112
CLINT1 isoform 3 (UniProt Q14677)	-0.094

Target	log2 fold change
COMMD2 (UniProt Q86X83)	0.007
C9orf72 (UniProt Q96LT7)	0.027
CLUH (UniProt O75153)	-0.002
CERS2 (UniProt Q96G23)	0.036
CKB (UniProt P12277)	-0.008
CHCHD1 (UniProt Q96BP2)	0.279
CDK5RAP3 isoform 4 (UniProt Q96JB5)	0.008
CAD (UniProt P27708)	0.027
CSTF3 (UniProt Q12996)	-0.005
CSNK2B (UniProt P67870)	-0.032
CCZ1 (UniProt P86791)	0.014
CDC42SE1 (UniProt Q9NRR8)	0.016
COPS3 (UniProt Q9UNS2)	0.009
C4orf33 (UniProt Q8N1A6)	0.049
CTBS (UniProt Q01459)	-0.026
CALB1 (UniProt P05937)	0.027
CAMKK2 (UniProt Q96RR4)	-0.044
CAMSAP1 isoform 3 (UniProt Q5T5Y3)	-0.02

Compound: CC1=NC(=CC=C1)C2=C(N=C(N2)C(C)(C)C)C3=CC4=NC=CN=C4C=C3
Experiment: as above
Summary of the method: as §1

Target	log2 fold change
CERT isoform 3 (UniProt Q9Y5P4)	-0.001
CCDC57 (UniProt Q2TAC2)	-0.01
CRKL (UniProt P46109)	0.019
CBX1 (UniProt P83916)	0.318 (active)
CBX5 (UniProt P45973)	0.113
CRLF3 (UniProt Q8IUI8)	-0.071
CASC3 (UniProt O15234)	-0.027
CD55 isoform 7 (UniProt P08174)	0.049
CALCOCO2 isoform 4 (UniProt Q13137)	0.012
CETN3 (UniProt O15182)	-0.102
CHAC2 (UniProt Q8WUX2)	0.015
CPSF7 isoform 3 (UniProt Q8N684)	0.012
CNTN4 (UniProt Q8IWV2)	-0.244
CD63 (UniProt P08962)	0.009
CCDC59 (UniProt Q9P031)	-0.213
CBR1 (UniProt P16152)	0.038
CHP1 (UniProt Q99653)	0.021
CLINT1 isoform 3 (UniProt Q14677)	-0.09

Target	log2 fold change
COMMD2 (UniProt Q86X83)	0.035
C9orf72 (UniProt Q96LT7)	-0.014
CLUH (UniProt O75153)	-0.072
CERS2 (UniProt Q96G23)	0.019
CKB (UniProt P12277)	0.016
CHCHD1 (UniProt Q96BP2)	0.008
CDK5RAP3 isoform 4 (UniProt Q96JB5)	0.015
CAD (UniProt P27708)	0.012
CSTF3 (UniProt Q12996)	0.006
CSNK2B (UniProt P67870)	0.066
CCZ1 (UniProt P86791)	0.035
CDC42SE1 (UniProt Q9NRR8)	-0.09
COPS3 (UniProt Q9UNS2)	0.034
C4orf33 (UniProt Q8N1A6)	-0.049
CTBS (UniProt Q01459)	-0.065
CALB1 (UniProt P05937)	0.042
CAMKK2 (UniProt Q96RR4)	-0.009
CAMSAP1 isoform 3 (UniProt Q5T5Y3)	-0.101
